Data on 37 molecules can be found in the supplement of paper PMC11634586.

The structures appear in SMILES notation. Structures can show the parent of a compound that is named as a salt. Unmarked numbers belong to inactive results.

The test relates to NCI-H1688. Kind of test: inhibition of cell viability relative to untreated control (fraction); higher = stronger growth inhibition, active = 0.5 or more. The settings on record: 30 µM; 24 h. The method, boiled down:
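After seeding at 3 × 10^3 cells/well in 96-well plates and a 24 h wait, NCI-H1688 small cell lung cancer cells received a natural compound library (TargetMol) at 30 µM for 24 h, kept at 37°C with 5% CO2. Triplicate readings of Cell Counting Kit-8 absorbance at 450 nm measured viability. Each value is the inhibition of cell viability as a fraction, derived from viability normalised to untreated cells.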
As to `C[C@H](CCC(=O)NCCS(=O)(=O)O)[C@H]1CC[C@H]2[C@@H]3[C@@H](O)C[C@@H]4C[C@H](O)CC[C@]4(C)[C@H]3CC[C@]12C` [Tauroursodeoxycholic Acid], the “inhibition of cell viability” value was 0.00688.

Consider `CC[C@]12CCCN3CCc4c(n(c5ccccc45)[C@@](O)(C(=O)OC)C1)[C@@H]32` [Vincamine], for which the “inhibition of cell viability” value was 0.408.

Take `COc1c(O)cc(O)c2c(=O)cc(-c3ccccc3)oc12` [Wogonin]: the “inhibition of cell viability” value is -0.0139.

For the molecule `COc1cc2c(cc1OC)[C@@H]1Cc3ccc(OC)c(OC)c3CN1CC2` [Rotundine, TETRAHYDROPALMATINE HYDROCHLORIDE], the “inhibition of cell viability” value was -0.254.

In the case of `CC[C@@]1(O)C(=O)OCc2c1cc1n(c2=O)Cc2cc3cc(O)ccc3nc2-1` [10-Hydroxycamptothecin], the “inhibition of cell viability” value is 0.98 (active).

As for `COc1c2occc2c(OC)c2c(=O)cc(C)oc12` [Khellin], the “inhibition of cell viability” value is 0.168.

Consider `CCOC(=O)C1=C[C@]2(CC)CCCN3CCc4c(n1c1ccccc41)[C@@H]32` [Vinpocetine], for which the “inhibition of cell viability” value is -0.174.

For the molecule `OC[C@H]1OC(O)[C@@H](O)[C@@H](O)[C@@H]1O` (some centres not stated) [Mannose], the “inhibition of cell viability” value was 0.0629.

Turning to `C=C[C@@]1(C)CC(=O)[C@]2(O)[C@@]3(C)[C@@H](O)CCC(C)(C)[C@@H]3[C@H](O)[C@H](OC(C)=O)[C@@]2(C)O1` [Forskolin], the “inhibition of cell viability” value was 0.166.

Consider `CC1OC(OC2C(OC3CCC4(C)C(CCC5(C)C4CC=C4C6CC(C)(C)CCC6(C(=O)OC6OC(COC7OC(CO)C(O)C(O)C7O)C(O)C(O)C6O)CCC45C)C3(C)CO)OCC(O)C2O)C(O)C(O)C1O` (configuration not stated) [Dipsacoside B], for which the “inhibition of cell viability” value is 0.235.

In the case of `O=C1c2cccc(O)c2C(=O)c2c(O)cccc21` [Antrapurol], the “inhibition of cell viability” value is 0.783 (active).

On to `C/C(=C\C(=O)OCCCCCCCCC(=O)O)C[C@@H]1OC[C@H](C[C@@H]2O[C@H]2[C@@H](C)[C@H](C)O)[C@@H](O)[C@H]1O` [Mupirocin], for which the “inhibition of cell viability” value is 0.0375.

As for `O=C1O[C@H]([C@@H](O)CO)C(O)=C1O` [L(+)-Ascorbic acid], the “inhibition of cell viability” value is 0.195.

For `OCCc1ccc(O)cc1` [Tyrosol], the “inhibition of cell viability” value is 0.0116.

As to `Cc1c(S(=O)(=O)O)oc2c1C(=O)C(=O)c1c-2ccc2c1CCCC2(C)C` [Tanshinone IIA-sulfonic sodium], the “inhibition of cell viability” value was -0.0961.

Take `COC(=O)Nc1nc2cc(C(=O)c3cccs3)ccc2[nH]1` [Nocodazole]: the “inhibition of cell viability” value was 0.75 (active).

With `C=CCc1ccc(O)c(OC)c1` [Eugenol], the “inhibition of cell viability” value was -0.184.

As to `O=C(O)CCCC[C@@H]1CCSS1` [Thioctic acid], the “inhibition of cell viability” value was -0.0532.

In the case of `O=C(O)[C@H](O)Cc1ccc(O)c(O)c1` [Danshensu], the “inhibition of cell viability” value is 0.318.

As to `CC(C)(CO)C(O)C(=O)NCCCO` (configuration not stated) [Panthenol], the “inhibition of cell viability” value is 0.0837.

As to `C[C@H]1[C@H](C)CC[C@]2(C(=O)O)CC[C@]3(C)C(=CC[C@@H]4[C@@]5(C)C[C@@H](O)[C@H](O)[C@@](C)(CO)[C@@H]5[C@H](O)C[C@]43C)[C@H]12` [Madecassic acid], the “inhibition of cell viability” value is -0.00715.

As for `NC1C(O)O[C@H](CO)C(O[C@@H]2O[C@H](CO)C(O[C@@H]3O[C@H](CO)[C@@H](O)[C@H](O)[C@H]3N)[C@H](O)C2N)C1O` (some centres not stated) [Chitosan], the “inhibition of cell viability” value is 0.266.

Take `C=CCS[S+]([O-])CC=C` (configuration not stated) [Allicin]: the “inhibition of cell viability” value was -0.267.

With `CC[C@]1(O)C[C@@H]2CN(CCc3c([nH]c4ccccc34)[C@@](C(=O)OC)(c3cc4c(cc3OC)N(C)[C@H]3[C@@](O)(C(=O)OC)[C@H](OC(C)=O)[C@]5(CC)C=CCN6CC[C@]43[C@@H]65)C2)C1` [Vinblastine sulfate], the “inhibition of cell viability” value was 0.764 (active).

As to `COc1ccc(-c2coc3cc(O)ccc3c2=O)cc1` [Formononetin], the “inhibition of cell viability” value is 0.0427.

For `C=C1CC[C@H](O)C/C1=C/C=C1\CCC[C@]2(C)[C@@H]([C@H](C)/C=C/[C@H](C)C(C)C)CC[C@@H]12` [Vitamin D2], the “inhibition of cell viability” value is -0.0632.

Take `CN[C@@H]1[C@H](O[C@H]2[C@H](O[C@H]3[C@H](O)[C@@H](O)[C@H](N=C(N)N)[C@@H](O)[C@@H]3N=C(N)N)O[C@@H](C)[C@]2(O)C=O)O[C@@H](CO)[C@H](O)[C@H]1O` [Streptomycin sulfate]: the “inhibition of cell viability” value was -0.138.

As to `O=C1/C(=C2\Nc3ccccc3C2=O)Nc2ccccc21` [Indigo], the “inhibition of cell viability” value was -0.275.

Regarding `O=c1c(O)c(-c2ccccc2)oc2ccccc12` [3-Hydroxyflavone], the “inhibition of cell viability” value was 0.587 (active).

On to `O=c1cc(-c2ccccc2)oc2c(O)c(O)ccc12` [7,8-Dihydroxyflavone], for which the “inhibition of cell viability” value is 0.694 (active).

In the case of `COc1cc(C2Oc3cc([C@H]4Oc5cc(O)cc(O)c5C(=O)[C@@H]4O)ccc3OC2CO)ccc1O` (some centres not stated) [Silibinin], the “inhibition of cell viability” value was 0.0271.

As for `O=c1c(O)c(-c2ccc(O)c(O)c2)oc2cc(O)cc(O)c12` [Quercetin], the “inhibition of cell viability” value is 0.68 (active).

Take `O=C(O)[C@@H](O)[C@H](O)[C@H](O)[C@@H](O)C(=O)O` [Mucic Acid]: the “inhibition of cell viability” value is 0.0761.

As for `COC(=O)[C@H]1[C@H]2C[C@@H]3c4[nH]c5cc(OC)ccc5c4CCN3C[C@H]2C[C@@H](OC(=O)c2cc(OC)c(OC)c(OC)c2)[C@@H]1OC` [Reserpine], the “inhibition of cell viability” value was 0.981 (active).

In the case of `CC(C)=CCC[C@](C)(O[C@@H]1O[C@H](CO)[C@@H](O)[C@H](O)[C@H]1O)[C@H]1CC[C@]2(C)[C@@H]1[C@H](O)C[C@@H]1[C@@]3(C)CC[C@H](O[C@@H]4O[C@H](CO)[C@@H](O)[C@H](O)[C@H]4O[C@@H]4O[C@H](CO)[C@@H](O)[C@H](O)[C@H]4O)C(C)(C)[C@@H]3CC[C@]12C` [Ginsenoside Rd], the “inhibition of cell viability” value was 0.03.

On to `CC1(C)C(O[C@@H]2OC[C@@H](O)[C@H](O)[C@H]2O)CC[C@]23CC24CC[C@]2(C)[C@@H]([C@@]5(C)CC[C@@H](C(C)(C)O)O5)[C@H](O)C[C@@]2(C)C4C[C@@H](O[C@@H]2O[C@H](CO)[C@@H](O)[C@H](O)[C@H]2O)C13` (some centres not stated) [Astragaloside IV], for which the “inhibition of cell viability” value was -0.0383.

`Oc1cc(O)c2c(c1)O[C@H](c1ccc(O)c(O)c1)[C@H](O)C2` [Epicatechin]: the “inhibition of cell viability” value is 0.0727.
